Paper PMC7862700, “An all-to-all approach to the identification of sequence-specific readers for epigenetic DNA modifications on cytosine”

Columns and labels:
Test in all cases: DAPPL (digital affinity profiling via proximity ligation, sequencing); 10 mM Tris-HCl pH 7.5, 50 mM NaCl, 1 mM DTT, 4% glycerol, room temperature, 30 min; GST-TFs on glutathione beads, 16-mer random dsDNA library, 0.1% formaldehyde crosslink after washing; high values mean tight binding
Details in all cases: protein: recombinant; tags: N-terminal GST; dsDNA, one strand shown
ERF = molecular target: T1, ERF (Homo sapiens, UniProt P50548 1-548)
T1 sequence: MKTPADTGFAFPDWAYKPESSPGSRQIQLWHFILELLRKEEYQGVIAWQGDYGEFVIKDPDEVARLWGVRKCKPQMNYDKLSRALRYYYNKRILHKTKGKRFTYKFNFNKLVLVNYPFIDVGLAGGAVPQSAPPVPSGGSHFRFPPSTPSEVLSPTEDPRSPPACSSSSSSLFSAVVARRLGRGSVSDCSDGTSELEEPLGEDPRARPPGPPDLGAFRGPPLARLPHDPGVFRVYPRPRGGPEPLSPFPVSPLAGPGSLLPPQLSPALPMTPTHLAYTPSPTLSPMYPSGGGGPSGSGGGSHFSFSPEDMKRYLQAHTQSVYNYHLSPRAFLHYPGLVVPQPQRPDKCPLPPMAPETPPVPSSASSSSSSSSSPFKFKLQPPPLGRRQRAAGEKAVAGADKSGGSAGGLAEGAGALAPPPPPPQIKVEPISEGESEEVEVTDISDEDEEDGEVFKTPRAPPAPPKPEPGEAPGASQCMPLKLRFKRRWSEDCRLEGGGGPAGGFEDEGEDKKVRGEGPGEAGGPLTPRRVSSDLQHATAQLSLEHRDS
How it was run: (§1)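 In yeast, human transcription factors were expressed with a GST fusion, then pulled down on glutathione beads and given DNA barcodes. Pooled with a tag-only sample, they were exposed to 200 nmole of a 16-mer random double-stranded DNA library (Tris/NaCl/DTT/glycerol buffer, room temperature, 30 min), washed, crosslinked with 0.1% formaldehyde, proximity-ligated using BsaI/T4 ligase for 1 h at 37 °C, PCR-amplified and read on an Illumina NextSeq500. Each hexamer's frequency of reads for a factor, divided by the matching frequency for the tag-only sample, gives the binding signal.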

ETV3L = molecular target: T2, ETV3L (Homo sapiens, UniProt Q6ZN32 1-361)
T2 sequence: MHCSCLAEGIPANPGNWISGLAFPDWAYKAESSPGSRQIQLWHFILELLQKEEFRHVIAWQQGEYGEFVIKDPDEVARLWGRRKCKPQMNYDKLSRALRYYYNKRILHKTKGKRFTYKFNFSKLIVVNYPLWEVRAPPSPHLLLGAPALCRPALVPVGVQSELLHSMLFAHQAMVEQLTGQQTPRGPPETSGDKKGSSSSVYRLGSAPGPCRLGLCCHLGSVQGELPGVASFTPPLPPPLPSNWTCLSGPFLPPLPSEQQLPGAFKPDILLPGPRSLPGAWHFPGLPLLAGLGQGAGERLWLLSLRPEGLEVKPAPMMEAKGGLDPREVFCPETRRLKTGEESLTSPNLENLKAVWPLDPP
How it was run: as §1

ETS2 = molecular target: T3, ETS2 (Homo sapiens, UniProt P15036 1-469)
T3 sequence: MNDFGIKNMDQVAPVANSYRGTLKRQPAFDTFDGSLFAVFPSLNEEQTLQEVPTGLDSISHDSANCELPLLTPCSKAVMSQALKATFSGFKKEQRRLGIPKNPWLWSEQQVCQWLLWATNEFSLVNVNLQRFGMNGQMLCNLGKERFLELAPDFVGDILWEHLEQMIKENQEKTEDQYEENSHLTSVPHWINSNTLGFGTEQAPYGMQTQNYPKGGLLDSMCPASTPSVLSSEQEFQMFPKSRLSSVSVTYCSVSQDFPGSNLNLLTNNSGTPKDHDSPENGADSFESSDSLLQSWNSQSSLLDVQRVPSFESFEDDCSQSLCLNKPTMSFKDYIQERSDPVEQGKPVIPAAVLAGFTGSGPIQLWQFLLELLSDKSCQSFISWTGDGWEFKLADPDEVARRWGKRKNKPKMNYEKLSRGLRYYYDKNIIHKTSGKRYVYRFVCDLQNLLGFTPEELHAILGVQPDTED
How it was run: as §1

SPDEF = molecular target: T4, SPDEF (Homo sapiens, UniProt O95238 1-335)
T4 sequence: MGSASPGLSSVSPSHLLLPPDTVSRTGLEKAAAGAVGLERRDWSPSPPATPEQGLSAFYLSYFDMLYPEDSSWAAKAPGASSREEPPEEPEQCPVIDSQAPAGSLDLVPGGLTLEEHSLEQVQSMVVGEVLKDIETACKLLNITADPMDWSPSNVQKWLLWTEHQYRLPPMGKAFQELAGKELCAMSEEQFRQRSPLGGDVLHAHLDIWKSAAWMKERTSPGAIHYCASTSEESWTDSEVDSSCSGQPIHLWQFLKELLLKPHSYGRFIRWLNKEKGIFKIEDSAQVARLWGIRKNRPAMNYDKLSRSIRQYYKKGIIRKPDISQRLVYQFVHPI
How it was run: as §1

ETV7 = molecular target: T5, ETV7 (Homo sapiens, UniProt Q9Y603 1-341)
T5 sequence: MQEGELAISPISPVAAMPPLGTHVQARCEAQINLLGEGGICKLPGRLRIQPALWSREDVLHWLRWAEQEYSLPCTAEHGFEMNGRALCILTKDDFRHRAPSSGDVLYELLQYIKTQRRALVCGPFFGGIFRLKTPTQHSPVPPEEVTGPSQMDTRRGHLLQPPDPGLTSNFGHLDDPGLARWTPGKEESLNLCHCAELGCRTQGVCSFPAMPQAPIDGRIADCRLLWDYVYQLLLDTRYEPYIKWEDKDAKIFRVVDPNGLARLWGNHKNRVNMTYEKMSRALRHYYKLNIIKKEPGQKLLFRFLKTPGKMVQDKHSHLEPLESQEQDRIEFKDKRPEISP
How it was run: as §1

ELF5 = molecular target: T6, ELF5 (Homo sapiens, UniProt Q9UKW6-2 1-255)
T6 sequence: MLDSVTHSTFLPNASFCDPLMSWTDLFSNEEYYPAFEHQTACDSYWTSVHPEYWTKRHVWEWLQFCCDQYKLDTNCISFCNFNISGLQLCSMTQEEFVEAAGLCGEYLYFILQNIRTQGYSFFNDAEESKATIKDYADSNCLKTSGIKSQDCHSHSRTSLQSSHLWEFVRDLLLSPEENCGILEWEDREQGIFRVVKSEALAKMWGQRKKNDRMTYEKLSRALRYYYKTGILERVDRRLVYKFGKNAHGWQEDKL
How it was run: as §1

ETV3 = molecular target: T7, ETV3 (Homo sapiens, UniProt P41162-2 1-143)
T7 sequence: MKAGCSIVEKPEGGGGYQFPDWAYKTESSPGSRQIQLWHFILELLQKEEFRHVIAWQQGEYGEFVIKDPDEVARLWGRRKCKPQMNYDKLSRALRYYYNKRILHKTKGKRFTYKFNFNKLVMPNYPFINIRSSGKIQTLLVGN
How it was run: as §1

ETV6 = ETV6 (Homo sapiens, UniProt P41212 1-452)
How it was run: as §1

ETV6, sequence (P41212 whole entry): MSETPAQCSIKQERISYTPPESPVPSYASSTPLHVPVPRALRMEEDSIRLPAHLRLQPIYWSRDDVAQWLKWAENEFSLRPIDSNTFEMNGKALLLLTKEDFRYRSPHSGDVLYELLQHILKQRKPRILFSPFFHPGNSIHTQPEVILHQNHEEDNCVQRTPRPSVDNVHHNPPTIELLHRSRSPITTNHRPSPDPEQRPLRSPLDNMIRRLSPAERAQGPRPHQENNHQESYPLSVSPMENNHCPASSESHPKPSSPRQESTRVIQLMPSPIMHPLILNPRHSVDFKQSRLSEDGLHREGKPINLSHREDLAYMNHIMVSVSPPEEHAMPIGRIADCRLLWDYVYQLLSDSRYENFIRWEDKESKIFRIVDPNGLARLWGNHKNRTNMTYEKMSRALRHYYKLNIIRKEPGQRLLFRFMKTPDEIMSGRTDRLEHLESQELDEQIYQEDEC

Sequence	binding signal (ERF)	binding signal (ETV3L)	binding signal (ETS2)	binding signal (SPDEF)	binding signal (ETV7)	binding signal (ELF5)	binding signal (ETV3)	binding signal (ETV6)
CTTGTT	1.17 fold enrichment (6-mer frequency, TF over GST control)	1.17 fold enrichment (6-mer frequency, TF over GST control)	1.15 fold enrichment (6-mer frequency, TF over GST control)	1.05 fold enrichment (6-mer frequency, TF over GST control)	1.27 fold enrichment (6-mer frequency, TF over GST control)	1.27 fold enrichment (6-mer frequency, TF over GST control)	1.2 fold enrichment (6-mer frequency, TF over GST control)	1.12 fold enrichment (6-mer frequency, TF over GST control)
TCCCGT	1.4 fold enrichment (6-mer frequency, TF over GST control)	1.29 fold enrichment (6-mer frequency, TF over GST control)	1.34 fold enrichment (6-mer frequency, TF over GST control)	1.44 fold enrichment (6-mer frequency, TF over GST control)	1.32 fold enrichment (6-mer frequency, TF over GST control)	1.6 fold enrichment (6-mer frequency, TF over GST control)	1.27 fold enrichment (6-mer frequency, TF over GST control)	1.3 fold enrichment (6-mer frequency, TF over GST control)
CTATCC	1.38 fold enrichment (6-mer frequency, TF over GST control)	1.4 fold enrichment (6-mer frequency, TF over GST control)	1.35 fold enrichment (6-mer frequency, TF over GST control)	1.63 fold enrichment (6-mer frequency, TF over GST control)	1.46 fold enrichment (6-mer frequency, TF over GST control)	1.45 fold enrichment (6-mer frequency, TF over GST control)	1.27 fold enrichment (6-mer frequency, TF over GST control)	1.32 fold enrichment (6-mer frequency, TF over GST control)
CGAAGC	1.38 fold enrichment (6-mer frequency, TF over GST control)	1.2 fold enrichment (6-mer frequency, TF over GST control)	1.33 fold enrichment (6-mer frequency, TF over GST control)	1.18 fold enrichment (6-mer frequency, TF over GST control)	1.44 fold enrichment (6-mer frequency, TF over GST control)	1.19 fold enrichment (6-mer frequency, TF over GST control)	1.34 fold enrichment (6-mer frequency, TF over GST control)	1.14 fold enrichment (6-mer frequency, TF over GST control)
CACTTC	3.07 fold enrichment (6-mer frequency, TF over GST control)	3.63 fold enrichment (6-mer frequency, TF over GST control)	3.66 fold enrichment (6-mer frequency, TF over GST control)	3.55 fold enrichment (6-mer frequency, TF over GST control)	3.64 fold enrichment (6-mer frequency, TF over GST control)	4.43 fold enrichment (6-mer frequency, TF over GST control)	3.65 fold enrichment (6-mer frequency, TF over GST control)	4.24 fold enrichment (6-mer frequency, TF over GST control)
CGCTAC	1.24 fold enrichment (6-mer frequency, TF over GST control)	1.17 fold enrichment (6-mer frequency, TF over GST control)	1.24 fold enrichment (6-mer frequency, TF over GST control)	1.21 fold enrichment (6-mer frequency, TF over GST control)	1.2 fold enrichment (6-mer frequency, TF over GST control)	1.16 fold enrichment (6-mer frequency, TF over GST control)	1.16 fold enrichment (6-mer frequency, TF over GST control)	1.27 fold enrichment (6-mer frequency, TF over GST control)
